Several values for one entry are separate records, joined by “and”; a condition that tells them apart may be missing. Equal entries are not always repeated. About 2,000 (36%) of roughly 5,500 compounds were called active. Another 18% or so got no clear call; they are omitted. No stated cut-off is given here; in the data, active means normalized growth mostly below about 0.91 (no sharp cut-off); inconclusive means no clear call, values can overlap the other calls; inactive means mostly above about 0.92. Some of the results follow.
Experiment: chemical genetic growth profiling, strain panel (AID 1159580);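 further: tested at 20 µM; growth read once vehicle control cultures reached saturation at 30 °C; 1 = growth at the plate median or of vehicle wells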
Settings: S. cerevisiae deletion strains, growth OD

Measured: normalized growth

C[C@]12CCC3C(CC[C@]4(O)C[C@@H](O)CC[C@]34C=O)[C@@]1(O)CCC2C1=CC(=O)OC1 (stereo not given in full)
active: locus YER015W, strain faa2, stronger effect = lower value 0.922
inactive: locus YAL021C, strain ccr4, stronger effect = lower value 0.92 | locus YAL026C, strain drs2, stronger effect = lower value 0.983 | locus YAL030W, strain snc1, stronger effect = lower value 0.975 | locus YBL061C, strain skt5, stronger effect = lower value 0.979 | locus YBR009C, strain hhf1, stronger effect = lower value 0.967 | locus YBR021W, strain FUR4, stronger effect = lower value 1 | locus YBR023C, strain chs3, stronger effect = lower value 0.98 | locus YBR171W, strain sec66, stronger effect = lower value 0.986 | locus YBR229C, strain ROT2, stronger effect = lower value 0.94 | locus YBR231C, strain swc5, stronger effect = lower value 0.995 | locus YBR279W, strain paf1, stronger effect = lower value 0.986 | locus YCL011C, strain gbp2, stronger effect = lower value 0.943 | locus YCL016C, strain dcc1, stronger effect = lower value 0.958 | locus YCL029C, strain bik1, stronger effect = lower value 0.962 | locus YCL069W, strain vba3, stronger effect = lower value 0.981 | locus YCR088W, strain abp1, stronger effect = lower value 0.988 | locus YDL005C, strain med2, stronger effect = lower value 0.969 | locus YDL035C, strain GPR1, stronger effect = lower value 0.964 | locus YDL040C, strain nat1, stronger effect = lower value 0.992 | locus YDL074C, strain BRE1, stronger effect = lower value 1.01 | locus YDL101C, strain DUN1, stronger effect = lower value 0.987 | locus YDL185W, strain tfp1, stronger effect = lower value 0.962 | locus YDL192W, strain arf1, stronger effect = lower value 0.976 | locus YDR001C, strain nth1, stronger effect = lower value 0.967 | locus YDR069C, strain doa4, stronger effect = lower value 0.986 | locus YDR101C, strain arx1, stronger effect = lower value 0.97 | locus YDR137W, strain rgp1, stronger effect = lower value 0.971 | locus YDR159W, strain sac3, stronger effect = lower value 1.05 | locus YDR162C, strain NBP2, stronger effect = lower value 0.975 | locus YDR195W, strain ref2 1.01 | locus YDR297W, strain sur2, stronger effect = lower value 0.994 | locus YDR318W, strain mcm21, stronger effect = lower value 0.98 | locus YDR334W, strain swr1, stronger effect = lower value 0.978 | locus YDR335W, strain msn5, stronger effect = lower value 0.989 | locus YDR388W, stronger effect = lower value 0.982 | locus YDR392W, strain spt3, stronger effect = lower value 0.889 | locus YDR502C, strain sam2, stronger effect = lower value 0.99 | locus YEL003W, strain gim4, stronger effect = lower value 0.991 | locus YEL037C, strain rad23, stronger effect = lower value 0.979 | locus YEL061C, strain CIN8 (second series), stronger effect = lower value 0.984 | locus YEL061C, strain CIN8, stronger effect = lower value 0.986 | locus YER016W, strain bim1, stronger effect = lower value 0.991 | locus YER110C, stronger effect = lower value 0.98 | locus YER111C, strain swi4, stronger effect = lower value 1.02 | locus YER155C, strain BEM2 (second series), stronger effect = lower value 1.06 | locus YER155C, strain BEM2, stronger effect = lower value 0.994 | locus YER167W, strain BCK2, stronger effect = lower value 0.984 | locus YFR010W, strain ubp6, stronger effect = lower value 0.982 | locus YGL078C, strain dbp3, stronger effect = lower value 0.996 | locus YGL086W, strain mad1, stronger effect = lower value 0.992 | locus YGL167C, strain pmr1, stronger effect = lower value 0.965 | locus YGL173C, strain kem1, stronger effect = lower value 0.994 | locus YGL227W, strain vid30, stronger effect = lower value 0.998 | locus YGL240W, strain doc1, stronger effect = lower value 1.03 | locus YGL248W, strain PDE1, stronger effect = lower value 1 | locus YGL253W, strain hxk2, stronger effect = lower value 0.985 | locus YGR135W, strain pre9, stronger effect = lower value 0.975 | locus YGR229C, strain SMI1, stronger effect = lower value 0.991 | locus YGR252W, strain gcn5, stronger effect = lower value 0.988 | locus YHR013C, strain ard1, stronger effect = lower value 0.953 | locus YHR027C, strain rpn1, stronger effect = lower value 0.973 | locus YHR030C, strain SLT2, stronger effect = lower value 0.991 and 0.995 | locus YHR079C, strain IRE1 (second series), stronger effect = lower value 0.98 | locus YHR079C, strain IRE1, stronger effect = lower value 0.988 | locus YHR094C, strain hxt1, stronger effect = lower value 0.976 | locus YHR129C, strain ARP1, stronger effect = lower value 0.989 | locus YHR142W, strain chs7, stronger effect = lower value 0.971 | locus YHR200W, strain rpn10, stronger effect = lower value 0.964 | locus YIL066C, strain RNR3, stronger effect = lower value 0.95 | locus YIL073C, strain SPO22, stronger effect = lower value 0.958 | locus YIL125W, strain kgd1, stronger effect = lower value 0.969 | locus YIR030C, strain dcg1, stronger effect = lower value 0.975 | locus YJL092W, strain hpr5, stronger effect = lower value 0.97 | locus YJL095W, strain BCK1 (second series), stronger effect = lower value 0.98 | locus YJL095W, strain BCK1, stronger effect = lower value 1.05 and 1.01 | locus YJL115W, strain asf1, stronger effect = lower value 0.968 | locus YJL129C, strain trk1, stronger effect = lower value 0.999 | locus YJL134W, strain LCB3, stronger effect = lower value 0.98 | locus YJL154C, strain vps35, stronger effect = lower value 0.984 | locus YJL164C, strain tpk1, stronger effect = lower value 0.933 | locus YJL166W, strain qcr8, stronger effect = lower value 1 | locus YJL168C, strain set2, stronger effect = lower value 0.982 | locus YJL187C, strain SWE1 (second series), stronger effect = lower value 1.01 | locus YJR043C, strain POL32, stronger effect = lower value 0.964

Reference: PubChem BioAssay AID1159580 (chemical genetic matrix, 2015)
